Here are results for four compounds from PubChem BioAssay.

The source made the active and inactive calls. Unless noted, no rule for the calls is given here.

Test [1] concerns Wnt5a (protein binding on small-molecule microarray). Briefly: Wnt5a binders on small-molecule microarray, primary screen, biophysical, 635/667 nm fluorescence (AID 1142).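 Also: fluorescence read at 667 nm with signal to noise per printed feature.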 Conditions: 635 nm fluorescence, higher = more signal.
The nature of test [2]: cell viability in Huh7 cells, primary screen, cytotoxicity control for HCV replication inhibitor project, CellTiter-Glo luminescence, basal, 48 h (AID 1143).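 Also: Huh7 hepatoma cells carrying a hepatitis C replication reporter with no stimulus; test concentration not given here.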 The settings on record: Huh7 HCV replicon, higher = more signal, called active from +8 up or from −8 down. A general note: In ATP-based viability assays light output follows the ATP content of the culture.
Test [3] is described as follows: P. aeruginosa biofilm formation inhibitors, primary screen, PAO1 strain, BacTiter-Glo luminescence, LB-PBS (AID 1144). The settings on record: 12 h, higher = more signal.
Test [4] is described as follows: CREB reporter modulators without forskolin, primary screen, cell-based, PC12, CRE-LacZ reporter, unstimulated (AID 1145). Conditions: no forskolin, luminescence, 4.5 h, higher = more signal, called active from +8 up or from −8 down.
The nature of test [5]: CREB reporter modulators under forskolin, primary screen, cell-based, PC12, CRE-LacZ reporter, forskolin-stimulated (AID 1146).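 Also: PC12 cells with 6xCRE LacZ reporter stimulated by forskolin 10 µM; beta-galactosidase reporter signal reflecting CREB driven transcription.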 Conditions: luminescence, 4.5 h, higher = more signal, called active from +8 up or from −8 down.
In test [6] the target is Streptavidin (Streptomyces avidinii) (UniProt P22629). Description: streptavidin binders on small-molecule microarray, primary screen, artefact control for SMM compound annotation, biophysical, 635/667 nm fluorescence (AID 1147).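 Also: signal reflects streptavidin binding to arrayed compounds as a control protein.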 Conditions: streptavidin binding, higher = more signal.
Test [7] can be described thus: small-molecule binders of probe aInhba, primary screen, biochemical, small-molecule microarray, 635/667 nm fluorescence (AID 1148).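 Also: score merges 667nm spot fluorescence with signal-to-noise for antibody binding to printed compounds.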 Conditions: higher = more signal.
Test [8] concerns the target Torsin-1A (Homo sapiens) (UniProt O14656). Briefly: torsin A binders from cell lysate, primary screen, small-molecule microarray, wild-type, 635/667 nm (AID 1149). Conditions: COS7 hTOR1A-WT lysate, 635 nm fluorescence, higher = more signal.
Test [9] shares this target. Briefly: small-molecule binders of mutant TOR1A in lysate, primary screen, cell lysate, small-molecule microarray, COS7 lysate, 635/667 nm fluorescence (AID 1150).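 Also: score pools 667 nm emission and signal to noise measuring lysate protein binding.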 Conditions: COS7 hTOR1A mutant lysate, 635 nm fluorescence, higher = more signal.
Test [10] deals with Sonic hedgehog protein (Shh). Briefly: small-molecule binders of Shh protein, primary screen, biochemical, small-molecule microarray, 635/667 nm fluorescence (AID 1151).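 Also: Shh protein binding to compounds spotted on small-molecule microarray slides; score combines spot fluorescence intensity with signal-to-noise across triplicate slides.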 Conditions: small-molecule microarray binding, 635 nm fluorescence; higher = more signal.
Test [11] in a line: E. coli DRC41 culture turbidity changes, primary screen, E. coli filamentation inducer project, strain DRC41, OD650, 48 h (AID 1152).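 Also: E. coli MC1000 strain DRC41 lacking acrAB efflux pump and sulA.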 The settings on record: E. coli DRC41 (acrAB sulA), higher = more signal, called active from +8 up or from −8 down.
Test [12] can be described thus: small-molecule binders of probe aLefty1, primary screen, biochemical, small-molecule microarray, 635/667 nm fluorescence (AID 1153).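 Also: score merges spot fluorescence with signal-to-noise ratio from the scanned slide images.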 Conditions: higher = more signal.
A short description of test [13]: PSAC antagonists in infected red cells, primary screen, cell-based, P. falciparum Indochina, OD700, 1 h (AID 1154). Conditions: P. falciparum Indochina infected RBC osmotic lysis, higher = more signal, called active from +8 up or from −8 down.
Test [14] is described as follows: PSAC antagonists in infected red cells, primary screen, cell-based, P. falciparum Indochina, OD700, 2 h (AID 1155).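 Also: lysis reports solute entry through the parasite surface anion channel PSAC; channel blockers reduce lysis of infected cells.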 The settings on record: P. falciparum Indochina infected erythrocytes, osmotic lysis OD700; higher = more signal, called active from +8 up or from −8 down.
Test [15] is described as follows: osmotic lysis modulators in infected erythrocytes, primary screen, PSAC antagonist project, cell-based, P. falciparum Indochina, OD700, 3 h (AID 1156). Conditions: higher = more signal, called active from +8 up or from −8 down.
Test [16] in a line: PSAC antagonists in infected red cells, primary screen, cell-based, P. falciparum Indochina, OD700, 18 h (AID 1157). Conditions: P. falciparum Indochina infected erythrocytes, osmotic lysis OD700, 18 h; higher = more signal, called active from +8 up or from −8 down.
Test [17] can be described thus: modulators of S6 phosphorylation in cells, primary screen, cell-based, A549, cytoblot, luminescence, serum-stimulated (AID 1158).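 Also: serum-stimulated A549 lung adenocarcinoma cells; signal is phosphorylated S6 detected by cytoblot immunostaining with HRP secondary.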 Conditions: A549 phospho-S6 cytoblot, 5 h, higher = more signal.
The target of test [18] is NADPH oxidase 2 (Homo sapiens) (UniProt P04839). Briefly: NOX2-dependent H2O2 signal modulators, primary screen, NOX inhibitor project, cell-based, HEK293-NOX2, PMA-stimulated, Amplex Red fluorescence (AID 1159). Also: test concentration not given here. Conditions: 45 min, higher = more signal, called active from +8 up or from −8 down.
Test [19] concerns the target NADPH oxidase 4 (Homo sapiens) (UniProt Q9NPH5). Description: NOX4-dependent H2O2 signal modulators, primary screen, NOX inhibitor project, cell-based, HEK293-NOX4, tetracycline-induced, Amplex Red fluorescence (AID 1160). The settings on record: 45 min, higher = more signal, called active from +8 up or from −8 down.
Test [20] addresses NADPH oxidase 5 (Homo sapiens) (UniProt Q96PH1). Description: NOX5-dependent H2O2 signal modulators, primary screen, NOX inhibitor project, cell-based, HEK293-NOX5, Amplex Red fluorescence (AID 1161). Conditions: HEK293-NOX5, ionomycin, 45 min, higher = more signal.

Sequence of NADPH oxidase 4 (Homo sapiens) (Q9NPH5 whole entry, looked up): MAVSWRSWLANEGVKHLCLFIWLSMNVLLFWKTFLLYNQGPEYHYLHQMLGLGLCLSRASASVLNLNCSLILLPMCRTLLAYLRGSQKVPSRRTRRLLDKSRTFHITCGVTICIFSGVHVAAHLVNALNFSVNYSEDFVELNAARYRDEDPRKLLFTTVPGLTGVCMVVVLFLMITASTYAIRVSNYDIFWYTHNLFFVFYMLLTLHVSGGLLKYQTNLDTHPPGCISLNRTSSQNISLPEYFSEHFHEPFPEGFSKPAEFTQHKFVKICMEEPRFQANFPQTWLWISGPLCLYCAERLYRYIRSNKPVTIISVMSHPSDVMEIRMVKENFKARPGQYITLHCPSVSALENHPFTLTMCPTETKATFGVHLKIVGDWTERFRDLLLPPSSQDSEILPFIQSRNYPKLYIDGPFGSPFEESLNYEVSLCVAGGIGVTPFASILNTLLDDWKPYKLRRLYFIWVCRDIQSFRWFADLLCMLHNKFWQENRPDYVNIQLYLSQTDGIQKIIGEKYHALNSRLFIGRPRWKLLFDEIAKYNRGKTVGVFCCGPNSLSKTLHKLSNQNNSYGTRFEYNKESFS
Sequence of Torsin-1A (Homo sapiens) (O14656 whole entry, looked up): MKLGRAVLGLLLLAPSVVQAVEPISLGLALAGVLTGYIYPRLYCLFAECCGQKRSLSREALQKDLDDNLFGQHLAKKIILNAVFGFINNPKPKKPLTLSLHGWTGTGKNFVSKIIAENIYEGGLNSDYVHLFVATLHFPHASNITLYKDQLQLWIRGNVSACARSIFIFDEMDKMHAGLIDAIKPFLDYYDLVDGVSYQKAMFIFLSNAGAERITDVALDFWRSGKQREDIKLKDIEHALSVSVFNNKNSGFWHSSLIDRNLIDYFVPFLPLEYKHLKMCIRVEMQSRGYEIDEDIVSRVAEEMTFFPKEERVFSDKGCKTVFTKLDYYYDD
Sequence of Streptavidin (Streptomyces avidinii) (P22629 whole entry, looked up): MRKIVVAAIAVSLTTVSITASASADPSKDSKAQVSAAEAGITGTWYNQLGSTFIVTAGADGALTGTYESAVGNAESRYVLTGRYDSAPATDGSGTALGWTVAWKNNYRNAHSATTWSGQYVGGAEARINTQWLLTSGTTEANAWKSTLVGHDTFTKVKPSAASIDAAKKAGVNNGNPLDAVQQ
Sequence of NADPH oxidase 5 (Homo sapiens) (Q96PH1 whole entry, looked up): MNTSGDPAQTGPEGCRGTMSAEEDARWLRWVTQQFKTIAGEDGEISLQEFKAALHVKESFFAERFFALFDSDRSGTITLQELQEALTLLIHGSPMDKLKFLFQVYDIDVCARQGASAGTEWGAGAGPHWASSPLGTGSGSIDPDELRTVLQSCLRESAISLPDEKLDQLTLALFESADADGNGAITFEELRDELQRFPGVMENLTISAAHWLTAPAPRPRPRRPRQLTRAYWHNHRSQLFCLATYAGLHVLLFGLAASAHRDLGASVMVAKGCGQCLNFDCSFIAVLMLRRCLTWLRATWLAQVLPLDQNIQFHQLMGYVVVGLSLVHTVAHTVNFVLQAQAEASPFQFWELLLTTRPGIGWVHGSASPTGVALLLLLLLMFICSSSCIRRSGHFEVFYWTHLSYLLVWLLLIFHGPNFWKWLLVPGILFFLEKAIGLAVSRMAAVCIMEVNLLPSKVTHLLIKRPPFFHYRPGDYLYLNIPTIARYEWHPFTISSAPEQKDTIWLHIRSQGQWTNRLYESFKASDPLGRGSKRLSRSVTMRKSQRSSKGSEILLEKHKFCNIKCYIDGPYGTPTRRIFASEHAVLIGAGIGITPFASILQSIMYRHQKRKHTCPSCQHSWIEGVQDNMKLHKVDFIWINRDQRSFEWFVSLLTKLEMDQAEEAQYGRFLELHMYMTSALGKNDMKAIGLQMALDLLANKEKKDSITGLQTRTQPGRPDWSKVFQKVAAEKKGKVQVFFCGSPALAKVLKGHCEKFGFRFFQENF
Sequence of NADPH oxidase 2 (Homo sapiens) (P04839 whole entry, looked up): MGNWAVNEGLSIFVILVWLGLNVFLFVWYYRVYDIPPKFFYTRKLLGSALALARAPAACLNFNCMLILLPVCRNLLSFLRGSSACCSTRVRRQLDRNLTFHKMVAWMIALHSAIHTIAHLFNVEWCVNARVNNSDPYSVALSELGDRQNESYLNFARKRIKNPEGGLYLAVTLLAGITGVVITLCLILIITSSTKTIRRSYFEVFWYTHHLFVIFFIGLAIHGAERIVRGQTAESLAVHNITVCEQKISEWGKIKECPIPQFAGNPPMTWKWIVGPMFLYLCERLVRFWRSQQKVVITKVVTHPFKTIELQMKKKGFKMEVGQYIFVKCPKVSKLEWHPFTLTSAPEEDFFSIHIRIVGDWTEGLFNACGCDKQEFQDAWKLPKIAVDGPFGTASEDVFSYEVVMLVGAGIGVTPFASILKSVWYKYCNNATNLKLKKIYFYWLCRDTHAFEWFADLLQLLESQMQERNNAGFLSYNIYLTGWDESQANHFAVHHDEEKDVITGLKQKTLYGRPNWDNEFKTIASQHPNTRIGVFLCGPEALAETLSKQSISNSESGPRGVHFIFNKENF

`O=C1NC(=O)C2C1C=CC(C(O)c1ccc(I)cc1)N2Nc1ccccn1` (stereo not given): the composite z-score in test [1] is -0.0488; in test [6], 0.242; in test [7] it was -0.0216; in test [8], 0.282; in test [9] it was 0.239; in [10], -0.0484. In addition, the composite z-score in test [12] came to 0.0701. Besides, the z-score in test [2] was 0.886 (inactive); in test [3] it was -0.833 (inactive); in test [4] it was 0.636 (inactive); in test [5], 0.0542 (inactive); in [11], -1.29 (inactive); in [13], 1.41 (inactive). Further, the z-score was 0.698 (inactive) in test [14]; 0.0388 (inactive) in [15]; 0.729 (inactive) in [16]; -0.779 in test [17]; -1.16 (inactive) in [18]; -2.82 (inactive) in test [19]. The z-score in test [20] is -2.2.

`CO[C@H]1O[C@H](CO)[C@@H](OC(=O)Nc2ccccc2-c2ccccc2)[C@H](OC(=O)Nc2ccccc2-c2ccccc2)[C@@H]1OC(=O)Nc1ccccc1-c1ccccc1`: the composite z-score worked out at 0.689 in test [1]; 1.08 in test [6]; 0.173 in [7]; 0.1 in test [8]; 0.53 in test [9]; 1.37 in [10]. In test [12], this compound displayed a composite z-score of 0.407. For the same compound, the z-score is -3.41 (inactive) in test [2]; -0.399 (inactive) in test [3]; 0.391 (inactive) in test [4]; 0.0225 (inactive) in test [5]; 1.23 (inactive) in test [11]; 1.79 (inactive) in [13]. Besides, the z-score was 1.44 (inactive) in test [14]; 0.552 (inactive) in [15]; 0.938 (inactive) in test [16]; -0.296 in [17]; 2.02 (inactive) in test [18]; 0.114 (inactive) in [19]. This compound gave a z-score in test [20] of -0.114.

As to `COC(=O)c1c(CC[C@@H](CO)NC(=O)N[C@H](Cc2ccccc2)Cn2cc(-c3ccccn3)nn2)oc(C(C)=O)c1C(=O)OC`, the composite z-score in test [1] is -0.293; in [6] it was 0.946; in [7] it was -0.105; in test [8], 0.813; in [9], 0.0502; in test [10], 0.248. In addition, in [12], the composite z-score was -0.194. For the same compound, the z-score in test [2] is -0.105 (inactive); in test [3] it was 0.542 (inactive); in [4], 0.367 (inactive); in [5], 0.453 (inactive); in test [11], -0.72 (inactive); in [13], 27.1 (active). The z-score is 12.7 (active) in test [14]; 0.729 (inactive) in [15]; 1.41 (inactive) in test [16]; 0.032 in test [17]; -1.52 (inactive) in test [18]; 0.594 (inactive) in test [19]. Also, the z-score in test [20] amounted to 1.24.

Take `O=C1C2C=CC(C(O)C=Cc3ccc([N+](=O)[O-])cc3)N(Nc3ccccc3F)C2C(=O)N1c1ccccc1` (stereo not given): the composite z-score in test [1] was 0.265; in [6], 1.77; in test [7], 0.095; in test [8], 0.422; in [9] it was 0.31; in test [10] it was -0.0025. Moreover, in test [12], the composite z-score is 0.329. Further, the z-score was -0.071 (inactive) in [2]; 0.0113 (inactive) in test [3]; -0.424 (inactive) in [4]; -0.156 (inactive) in [5]; -1.37 (inactive) in test [11]; 13.1 (active) in test [13]. For the same compound, the z-score in [14] was 3.11 (inactive); in [15], 0.105 (inactive); in test [16], 1.59 (inactive); in test [17] it was -0.832; in [18] it was -1.43 (inactive); in test [19] it was -3.02 (inactive). In [20], this compound registered a z-score of -3.26.
